Only a selection was taken, and hits are over-represented in it overall.
ERG Ets-DNA blk – ERG Ets/DNA interaction inhibition | P11308 | fluorescence polarization, His-ERG Ets domain / labelled DNA | actives 0.028% (n = 370,000) | AID 624246 | Potency, µM (series often up to 76.9 µM), hits mostly inhibitors; active means well fitted inhibition curve with a large enough effect in the polarisation, with a control signal flat; inconclusive means small, poorly fitted or top-dose-only effect, or effect the other way, or a change in a side signal; inactive means no such curve, though single readings can be large or run the other way; the % refers to the polarisation;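 further: polarization taken with two DNA probes labelled with fluorescein and Texas red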
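His-tagged ERG Ets domain (1 uM in the protein solution; 300mM KCl, 50mM Tris-HCl, 1mM EDTA, 1mM DTT, pH 7.5) received compound, then a probe mix of 5 nM fluorescein-DNA and 100nM Texas-615-DNA. Fluorescence polarization was read for both dyes.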
TR SRC2 fluor cs – counter-screen for TRb-SRC2 inhibitors: fluorescence interference; TRb/SRC2 Texas Red total fluorescence interference; Potency, µM (series often up to 106 µM); actives 0.29% (n = 280,000); AID 1479; active means well fitted curve in either direction with a large enough effect; inconclusive means small, poorly fitted or top-dose-only effect
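Flags fluorescent or light-absorbing compounds by total fluorescence, S + 2P, at 555 nm excitation and 632 nm emission. Mixture: 20 nM Texas Red SRC2 peptide, 0.6 uM human TRb LBD, 1 uM T3, 5% DMSO; compound exposure 5 h at ambient temperature.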
TRb SRC2 PPI – inhibitors of human thyroid hormone receptor beta-SRC2 interaction. AID 1469. actives 0.065% (n = 280,000). P10828. Potency, µM (highest dose often 106 µM), usual class: inhibitors. TRbeta-SRC2 peptide binding, fluorescence polarization; receptor liganded with 1 µM T3; active means well fitted inhibition curve with a large enough effect; inconclusive means small, poorly fitted or top-dose-only effect, or effect the other way; further: nearly all actives have a fitted effect of over 50% in size
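Fluorescence polarization of 20 nM Texas Red SRC2 peptide (20-aa NR interaction domain) bound to 0.6 uM human TRb ligand-binding domain, with 1 uM T3, after 5 hr at ambient temperature; inhibition seen as decreased polarization.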
GoLoco inh red – inhibitors of human Gai1-RGS12 GoLoco interaction (red fluorophore); P63096; AID 880; actives 0.44% (n = 230,000); Gai1:RGS12 GoLoco peptide FP, rhodamine, 10 min; Potency, µM (top dose mostly 61.6 µM), most hits filed as inhibitors; active means well fitted inhibition curve with a large enough effect, not every such curve was filed as active; inactive means no such curve, though single readings can be large or run the other way; further: nearly all actives have a fitted effect of over 30% in size
Target sequence (P63096 whole entry, looked up): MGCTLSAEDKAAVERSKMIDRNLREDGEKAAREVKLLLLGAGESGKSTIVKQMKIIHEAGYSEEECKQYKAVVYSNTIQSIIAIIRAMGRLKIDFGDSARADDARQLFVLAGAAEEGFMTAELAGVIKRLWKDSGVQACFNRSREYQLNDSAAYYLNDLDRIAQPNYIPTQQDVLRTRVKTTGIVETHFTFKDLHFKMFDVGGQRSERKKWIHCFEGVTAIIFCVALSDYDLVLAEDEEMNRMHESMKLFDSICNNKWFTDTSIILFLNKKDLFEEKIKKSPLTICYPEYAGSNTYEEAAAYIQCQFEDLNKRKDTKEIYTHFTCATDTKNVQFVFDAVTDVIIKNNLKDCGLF
Hits are given with their value; 0 = inactive; ? = inconclusive; - = no result given; ! = repeats disagree; [ ] = remark or other dose.

SMILES	ERG Ets-DNA blk	TR SRC2 fluor cs	TRb SRC2 PPI	GoLoco inh red
Cc1ccc2oc(C(=O)Nc3ccc(S(=O)(=O)Nc4nc(C)cc(C)n4)cc3)cc(=O)c2c1	0	31.6µM[quencher]	0	-
CCCCCCCC/C=C\CCCCCCCC(=O)OC	-	0	0	-
CC1=CC(C#N)(C#N)C(C#N)(C#N)C(c2ccccc2)N1 (centres undefined)	-	0	0	31.6µM
COc1ccc(C2=C(C)C(N3CCC(C(=O)Nc4ccccc4F)CC3)=NS2(=O)=O)cc1	0	0	0	-
COc1ccc(OCCn2c(C)nc3cc(C)c(C)cc32)cc1	0	0	0	-
COCCCNC(=O)C1CCN(C(=O)c2cnn(-c3ccccc3)c2-n2cccc2)CC1	0	0	0	-
C[C@]12CC[C@@H]3c4ccc(O)cc4CC[C@H]3[C@H]1CC[C@H]2O	-	0	0	-
CCOC(=O)c1ccc(NC(=O)CSc2nc(C)c(Cc3ccccc3)c(=O)[nH]2)cc1	0	?	0	-
CCCCCCCC1=Cc2ccccc2C(C(C(C)=O)C(=O)OC)N1C(=O)OC (centres undefined)	-	0[11.2 µM]	0[11.2 µM]	0[14.2 µM]
CCCCCCCCCCCC(=O)N(C)CC(=O)O	-	0	0	-
O=C(O)CC12C[C@H]3C[C@@H](CC(O)(C3)C1)C2	-	-	-	0[14.2 µM]
C[C@]12CC[C@@H]3c4cc(O)c(O)cc4CC[C@H]3[C@@H]1CC[C@@H]2O	0	0	0	7.9µM
CCCCOc1ccc(C(=O)N2CCN(CCc3ccncc3)CC2)cc1	0	6.3µM[quencher]	0	-
Cc1c(OC(=O)c2ccc([N+](=O)[O-])cc2)c2c(c[n+]1C)COC(C)(C)OC2	0	0	0	12.6µM
c1ccc(B(c2ccccc2)c2ccccc2)cc1	-	0	0	-
O=C(NCc1cccc(F)c1)C1CCN(C(=O)c2sccc2-n2cccc2)CC1	0	25µM![quencher]	0	0
CCCN(CCC)CCCNC(=O)c1nn(C)c2c1CS(=O)(=O)c1ccccc1-2	0	50µM[quencher]	0	-
CC(C)Oc1ccc(CNC(=O)CN2C(=O)c3cccnc3Oc3ccc(Cl)cc32)cc1	0	20µM[quencher]	0	-
Cc1cc2nc3c(=O)[nH]c(=O)nc-3n(C)c2cc1C=O	-	0	0	10µM
CN1\C(=C/C=C/C=C/C=[N+](C)C)C(C)(C)c2ccccc21	-	50µM[fluorescent]	?	0
O=C1c2sc3nc4n(c(=O)c3c2CCC1Br)CCCCC4 (centres undefined)	0	0	0	3.2µM
CCCC/C=C\CCCCCCCCO	-	0	0	-
CCOc1ccccc1CNC(=O)CN1C(=O)c2cccnc2Oc2ccc(C)cc21	0	22.4µM[quencher]	0	-
O=C1NC(=Nc2ccccc2)S/C1=C\C=C\c1ccco1	0	0	0	0
Oc1ccc2c(c1)OCC1(O)Cc3cc(O)c(O)cc3C21 (centres undefined)	13µM	?	?	0
SMILES	ERG Ets-DNA blk	TR SRC2 fluor cs	TRb SRC2 PPI	GoLoco inh red
CN(C)c1ccc(/C=C(/C(=O)c2ccc(Cl)cc2Cl)n2cncn2)cc1	-	31623µM[quencher]	0	0
CCCN(CCC)CCNC(=O)c1nn(C)c2c1CS(=O)(=O)c1ccccc1-2	0	0	0	-
CCc1ccc(/C(C)=N\Nc2ccc([N+](=O)[O-])cc2)cc1	0	0	0	0
CC(CNC(=O)CN1C(=O)c2cccnc2Oc2ccc(Cl)cc21)c1ccccc1 (centres undefined)	0	0	0	-
Oc1cc2c(cc1O)[C@H]1c3ccc(O)c(O)c3OC[C@@]1(O)C2	0	0	0	4µM!
CC(C)(C)C1CCC(O)CC1 (centres undefined)	-	0	0	-
CCOC(=O)NN1C(=O)c2ccccc2NC1c1ccccc1 (centres undefined)	0	?	0	0
CCCCC(CC)COC(=O)/C=C\C(=O)OCC(CC)CCCC (centres undefined)	-	0	0	-
Cc1nn(-c2ccc(S(=O)(=O)O)cc2)c(O)c1N=Nc1ccc(-c2ccc(N=Nc3ccc4c(S(=O)(=O)O)cc(S(=O)(=O)O)c(N)c4c3O)c(O)c2)cc1O.[Cu].[Cu]	-	-	-	3.2µM
O=[N+]([O-])c1ccc2c(N=Nc3ccc4ccccc4c3O)c(O)cc(S(=O)(=O)O)c2c1	-	-	-	0[14.2 µM]
CC(=O)OCCn1c2nc(=O)[nH]c(=O)c-2nc2cc(C)c(C)cc21	35µM	0	0	14µM
Cn1cc(S(=O)(=O)c2cccc(Cl)c2)c(=O)c2cc(F)c(N3CCN(c4ccccc4)CC3)cc21	0	158µM[quencher]	0	-
CCOc1ccccc1CNC(=O)c1nn(C)c2c1CS(=O)(=O)c1ccccc1-2	0	0.11µM[quencher]	0	-
CC1=C(c2ccc(C)c(C)c2)S(=O)(=O)N=C1N1CCC(C(=O)N2CCCCC2)CC1	0	562µM[quencher]	0	-
CN(C)c1ccc2c(-c3ccccc3)c3ccc(=[N+](C)C)cc-3oc2c1	-	0.891µM[fluorescent]	0.1µM	-
CCSc1ncc(Cl)c(C(=O)Nc2nc3ccc(OC)cc3s2)n1	0	2.51µM[quencher]	?	-
CC(=O)Nc1ccc(S(=O)(=O)NC2=NCN(C(C)C)CN2)cc1	0	13µM[quencher]	0	-
Oc1ccc2c(c1)OCO2	-	0	0	0
O=C(c1ccc(F)cc1)n1nc(-c2cccnc2)nc1NCc1ccccc1	0	0	0	-
Cc1ccc(NC(=O)CSc2ncc(S(=O)(=O)c3ccccc3)c(=O)[nH]2)cc1C	0	0.0003µM[quencher]	0	0
O=S(=O)(/N=C/c1c(O)ccc2ccccc12)c1cccs1	-	?	28µM	0
CCSc1ncc(Cl)c(C(=O)Nc2nc3ccc(S(C)(=O)=O)cc3s2)n1	0	35.5µM[quencher]	0	-
CCC(=O)Nc1cc2c(cc1C(=O)c1ccccc1)OCCO2	0	28.2µM[fluorescent]	?	0
COC(=O)c1c(Cl)nn(C)c1S(=O)(=O)NC(=O)Nc1nc(OC)cc(OC)n1	-	0	0	-
Cc1ncc(COP(=O)(O)O)c(C)c1O	-	-	-	0[14.2 µM]
SMILES	ERG Ets-DNA blk	TR SRC2 fluor cs	TRb SRC2 PPI	GoLoco inh red
CC(=O)Nc1ccc2c(c1)/C(=C/c1ccc([N+](C)(C)C)cc1)c1ccccc1-2	-	-	-	0[14.2 µM]
CCN(CC)c1ccc(/C=c2\sc3nc4ccccc4n3c2=O)c(O)c1	0	50.1µM[fluorescent]	0	0
COC(=O)c1cc2c(-c3ccccc3)cc3ccccn3c-2c1C(=O)OC	0	0	0	0
COC(=O)c1c(C(=O)OC)c2cccc3cc(-c4ccccc4)c4ccc1c4n32	0	0	0	17.8µM
C=C(C)C(=O)OCC[N+](C)(C)C	-	0	0	-
CC[N+]1(CC(O)COC2CC(C)CC(C)(C)C2)CCOCC1 (centres undefined)	0	0	0	5.62µM
COc1ccc(CNC(=O)c2cnc3sc(N4CCOCC4)nn3c2=O)cc1	0	501µM[quencher]	0	-
C=C(CO)C1Cc2c(ccc3c2OC2COc4cc(OC)c(OC)cc4C2C3=O)O1 (centres undefined)	-	0	0	0
CC(=O)Nc1cc2c(cc1C(=O)c1ccccc1)OCCO2	0	0	0	0
Cc1ccc2nc(-c3ccc(NC(=O)COc4ccc(Br)cc4Br)cc3)sc2c1	0	0.32µM[quencher]	0	-
FC(F)(F)c1nc2cc3nc4ccccc4[nH]c3cc2n1	?	0	?	16µM
CN(C)Cc1cc(CN(C)C)c(O)c(CN(C)C)c1	-	0	0	-
Cc1ccc2c(c1)N(CC(=O)NCc1ccccc1Br)C(=O)c1cccnc1O2	0	0	0	-

Source: PubChem BioAssay (National Center for Advancing Translational Sciences (NCATS))
